The values below come from PubChem BioAssay.

Calls of active or inactive are those of the source. Unless noted, no rule for the calls is given here.

The nature of experiment [1]: circadian clock period modulators, cell-based, LOPAC library, luminescence reporter (AID 2774).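 Also: values are relative to mean of DMSO wells on each plate.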 Particulars: circadian reporter cells, at 7 µM, actives lie on both sides.
Experiment [2] relates to Hepatitis C virus NS3 helicase. Description: HCV NS3 helicase inhibitors, primary screen, biochemical, fluorescence polarization, LOPAC1280 library (AID 687035; in the data active = inhibition above about 37%). Particulars: Purified HCV NS3 helicase, Cy5-dT15 ssDNA binding fluorescence polarization; stronger effect = higher value; concentration not given here. For orientation: Polarisation of emitted light reports the rotation of a fluorescent probe.

Experiment [3] in a line: Cy5 fluorescence quenching or enhancement artefacts, artefact control for HCV NS3 helicase inhibitor project, biochemical, LOPAC1280 (AID 687037). Particulars: Cy5-DNA-NS3h complex fluorescence interference counterscreen. (In general: A counterscreen serves to expose hits that act by an unwanted route or on another target.)
Experiment [4] is described as follows: sensitizers of A549 cells to miR-34 induction, primary screen, imaging, A549 dox-inducible miR-34, nuclei and caspase counts (AID 1347080;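 active = compounds whose cell count with miR-34 switched on is under 0.7 times the count with it off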). Particulars: A549 miR-34 inducible, Hoechst nuclei count, 48 h.
Experiment [5] in a line: phospholipid biosynthesis inhibitors in animal cells, primary screen, cell-based, LOPAC library, screen 4 (AID 1347384). To be noted: phospholipid biosynthesis inhibition screen, at 10 µM.
Experiment [6] is described as follows: viability rescue of complex I mutant cybrids, primary screen, cell-based, galactose medium, ATP luminescence (AID 1645843;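 active = z-score of at least 1.8 in each of two replicates, scored against plate mean and spread of sample wells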;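 also: positive z means more ATP and so rescue of galactose-driven cybrid death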). To be noted: complex I mutant cybrid cells, 72 h, stronger effect = higher value.
Experiment [7] is described as follows: liver-stage malaria parasite growth inhibition, primary screen, cell-based, HepG2, luciferase luminescence, HepG2 viability (AID 624349; in the data active = parasite load remaining mostly below about 12%, no sharp cut-off; inactive = mostly above about 10%;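 also: 100% = mean of DMSO negative control wells on the same plate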). Particulars: P. berghei liver stage in HepG2, luciferase luminescence, concentration not given here; parasite load remaining: stronger effect = lower value; viability: measured here: HepG2 viability without parasites.
[8] abbreviates: stronger effect = lower value, cell number ratio, induced over uninduced.
[9] abbreviates: measured here: relative caspase fold change +Dox/-Dox.
[10] abbreviates: measured here: total cells with miR-34 induction, stronger effect = lower value.
The mark [11] stands for this setting: measured here: total cells without miR-34 induction.

A word on the inhibition: it is the change of the read-out against control, counted positive when it falls. For `O=C(O)c1cc(=O)cc(C(=O)O)[nH]1`, in experiment [1], the period change is -0.025 h (inactive). Also, the inhibition in experiment [2] is 0% (inactive). In addition, in experiment [3], the fluorescence ratio (interference) is 1 (inactive). The fold change in experiment [4] (setting [8]) was 0.984 (inactive); in experiment [4] (setting [9]), 1.62. Moreover, the cell count was 10200 in experiment [4] (setting [10]) and 10300 in experiment [4] (setting [11]). Further, the outcome in experiment [5] was inactive. Also, the z-score in experiment [6] is 0.285 (inactive).
In the case of `O=C(c1ccc2c(c1)OCCO2)N1CCCCC1`, the period change in experiment [1] is -0.22 h (inactive). Also, the inhibition in experiment [2] is -1% (inactive). Besides, the fluorescence ratio (interference) in experiment [3] was 1 (inactive). Besides, the fold change was 1.07 (inactive) in experiment [4] (setting [8]) and 1.38 in experiment [4] (setting [9]). Further, the cell count in experiment [4] (setting [10]) was 9110; in experiment [4] (setting [11]), 8530. Also, the result in experiment [5] was inactive. The z-score in experiment [6] was 0.315 (inactive).
For the molecule `NC(Cc1cccc(-c2ccccc2CP(=O)(O)O)c1)C(=O)O` (stereo unspecified), the period change in experiment [1] was -0.07 h (inactive). For the same molecule, in experiment [2], the inhibition was -5% (inactive). Moreover, the fluorescence ratio (interference) in experiment [3] was 1 (inactive). In addition, the results for the fold change in experiment [4] (setting [8]) and in experiment [4] (setting [9]) were 0.998 (inactive) and 1.77, respectively. For the same molecule, the values for the cell count in experiment [4] (setting [10]) and in experiment [4] (setting [11]) were 10900 and 11000, respectively. Further, the molecule was classed as inactive in experiment [5]. For the same molecule, the z-score in experiment [6] is 0.42 (inactive).
Consider `Cc1cc(NC(=O)Nc2ccc3c(ccn3C)c2)sn1`, for which the period change in experiment [1] was -0.055 h (inactive). Further, in experiment [2], the inhibition was -1% (inactive). Also, the fluorescence ratio (interference) in experiment [3] is 0.9 (inactive). The fold change was 1.07 (inactive) in experiment [4] (setting [8]) and 1.78 in experiment [4] (setting [9]). In addition, the figures for the cell count in experiment [4] (setting [10]) and in experiment [4] (setting [11]) were 9080 and 8470, respectively. The molecule was classed as inactive in experiment [5]. The z-score in experiment [6] is 0.19 (inactive).
As to `NO`, the period change in experiment [1] was -0.195 h (inactive). Moreover, in experiment [2], the inhibition is 1% (inactive). Besides, the fluorescence ratio (interference) in experiment [3] is 1 (inactive). For the same molecule, the results for the fold change in experiment [4] (setting [8]) and in experiment [4] (setting [9]) were 1.15 (inactive) and 1.06, respectively. In addition, the results for the cell count in experiment [4] (setting [10]) and in experiment [4] (setting [11]) were 10000 and 8720, respectively. In experiment [5], the result was inactive. For the same molecule, the z-score in experiment [6] was 0.49 (inactive).
In the case of `CC(=O)N[C@@H](Cc1c[nH]c2ccccc12)C(=O)OCc1cc(C(F)(F)F)cc(C(F)(F)F)c1`, in experiment [1], the period change was 0.005 h (inactive). For the same molecule, the inhibition in experiment [2] is -3% (inactive). The fluorescence ratio (interference) in experiment [3] is 0.9 (inactive). Also, the values for the fold change in experiment [4] (setting [8]) and in experiment [4] (setting [9]) were 1.03 (inactive) and 1.8, respectively. In addition, the cell count in experiment [4] (setting [10]) worked out at 9980; in experiment [4] (setting [11]) it was 9690. In addition, in experiment [5], the call was inactive. Besides, the z-score in experiment [6] is -0.03 (inactive).
Take `CN1CCC2(CCN3CCc4c(oc5ccccc45)C3C2)N(C)C1=O` (stereo unspecified): in experiment [1], the period change is 0.125 h (inactive). The inhibition in experiment [2] was 3% (inactive). The fluorescence ratio (interference) in experiment [3] was 1 (inactive). Further, the fold change in experiment [4] (setting [8]) was 1.04 (inactive); in experiment [4] (setting [9]) it was 0.751. Also, the cell count came to 7560 in experiment [4] (setting [10]) and 7300 in experiment [4] (setting [11]). In experiment [5], the outcome was inactive. Besides, the z-score in experiment [6] is -0.87 (inactive).
As for `C[C@H](Cc1ccccc1)Nc1ncnc2c1ncn2[C@@H]1O[C@H](CO)[C@H](O)C1O` (stereo partly specified), the period change in experiment [1] was -0.12 h (inactive). In experiment [2], the inhibition was -8% (inactive). In addition, the fluorescence ratio (interference) in experiment [3] is 1 (inactive). Also, the fold change in experiment [4] (setting [8]) is 1.08 (inactive); in experiment [4] (setting [9]), 0.57. Also, the cell count in experiment [4] (setting [10]) is 9860; in experiment [4] (setting [11]), 9130. Further, the molecule was classed as inactive in experiment [5]. The z-score in experiment [6] was 1.45 (inactive).
Turning to `COc1ccc2c(c1)CCC1C2CC[C@@]2(C)C1CC[C@@H]2NCCCCCCN1C(=O)C=CC1=O` (stereo partly specified), in experiment [1], the period change is -0.255 h (inactive). Further, the inhibition in experiment [2] is 5% (inactive). Further, the fluorescence ratio (interference) in experiment [3] is 0.8 (active). Also, the fold change in experiment [4] (setting [8]) is 1.05 (inactive); in experiment [4] (setting [9]), 1.05. In addition, the cell count was found to be 9380 in experiment [4] (setting [10]) and 8930 in experiment [4] (setting [11]). In addition, the molecule was called inactive in experiment [5]. Further, the z-score in experiment [6] is 0.035 (inactive).
`O=[N+]([O-])c1ccc(CSc2ncnc3c2ncn3[C@@H]2O[C@H](CO)[C@H](O)C2O)cc1` (stereo partly specified): the period change in experiment [1] is -0.085 h (inactive). Also, in experiment [2], the inhibition is -4% (inactive). For the same molecule, the fluorescence ratio (interference) in experiment [3] was 0.9 (inactive). Also, the fold change was 1.12 (inactive) in experiment [4] (setting [8]) and 0.942 in experiment [4] (setting [9]). Further, the cell count in experiment [4] (setting [10]) is 10500; in experiment [4] (setting [11]), 9340. Besides, the call in experiment [5] was inactive. For the same molecule, the z-score in experiment [6] is 1.67 (inactive).
For `Oc1ccccc1O`, in experiment [1], the period change was -0.735 h (inactive). Besides, the inhibition in experiment [2] was -1% (inactive). For the same molecule, in experiment [3], the fluorescence ratio (interference) is 1 (inactive). Further, the fold change in experiment [4] (setting [8]) was 1.03 (inactive); in experiment [4] (setting [9]), 1.8. For the same molecule, the cell count in experiment [4] (setting [10]) amounted to 7780; in experiment [4] (setting [11]), 7580. Also, the result in experiment [5] was inactive. For the same molecule, in experiment [6], the z-score was -1.42 (inactive).
For `OC[C@H]1O[C@@H](n2cnc3c(NC4CCCCC4)ncnc32)[C@H](O)[C@@H]1O`, the period change in experiment [1] is 0.08 h (inactive). Besides, the inhibition in experiment [2] is -1% (inactive). For the same molecule, the fluorescence ratio (interference) in experiment [3] is 1 (inactive). The fold change in experiment [4] (setting [8]) is 0.959 (inactive); in experiment [4] (setting [9]), 1.25. For the same molecule, the cell count in experiment [4] (setting [10]) was 9650; in experiment [4] (setting [11]), 10100. Besides, the molecule was classed as inactive in experiment [5]. For the same molecule, the z-score in experiment [6] was 0.865 (inactive).
For the molecule `Nc1nc(Cl)nc2c1ncn2[C@@H]1O[C@H](COP(=O)(O)OP(=O)(O)OP(=O)(O)O)[C@H](O)C1O` (stereo partly specified), in experiment [1], the period change is -0.055 h (inactive). The inhibition in experiment [2] is 37% (active). Further, the fluorescence ratio (interference) in experiment [3] is 1 (inactive). Besides, the figures for the fold change in experiment [4] (setting [8]) and in experiment [4] (setting [9]) were 1.14 (inactive) and 1.19, respectively. Moreover, the cell count in experiment [4] (setting [10]) turned out to be 2920; in experiment [4] (setting [11]) it was 2560. Also, the molecule was called inactive in experiment [5]. Besides, the z-score in experiment [6] is 0.235 (inactive).
Regarding `Fc1ccc(C(OCCCc2cnc[nH]2)c2ccc(F)cc2)cc1`, in experiment [1], the period change is 0.11 h (inactive). Moreover, in experiment [2], the inhibition was -1% (inactive). Further, the fluorescence ratio (interference) in experiment [3] was 1 (inactive). Also, the fold change in experiment [4] (setting [8]) is 0.951 (inactive); in experiment [4] (setting [9]), 0.647. Further, the results for the cell count in experiment [4] (setting [10]) and in experiment [4] (setting [11]) were 8620 and 9060, respectively. In addition, in experiment [5], the call was inactive. Further, in experiment [6], the z-score was -1.19 (inactive).
As to `CCN1C(=O)C=CC1=O`, the period change in experiment [1] was 0.135 h (inactive). Further, in experiment [2], the inhibition was -3% (inactive). In experiment [3], the fluorescence ratio (interference) is 1 (inactive). Also, the fold change in experiment [4] (setting [8]) was 0.985 (inactive); in experiment [4] (setting [9]), 1.06. For the same molecule, the cell count in experiment [4] (setting [10]) came out at 9620; in experiment [4] (setting [11]), 9760. Besides, the outcome in experiment [5] was inactive. In addition, in experiment [6], the z-score is -0.99 (inactive).
Turning to `Nc1ncnc2c1ncn2[C@@H]1O[C@H](COP(=O)(O)OP(=O)(O)OP(=O)(O)OP(=O)(O)OC[C@@H]2O[C@H](n3cnc4c(N)ncnc43)C(O)[C@@H]2O)[C@H](O)C1O` (stereo partly specified), the period change in experiment [1] is 0.05 h (inactive). Moreover, the inhibition in experiment [2] is 3% (inactive). For the same molecule, the fluorescence ratio (interference) in experiment [3] is 1 (inactive). The values for the fold change in experiment [4] (setting [8]) and in experiment [4] (setting [9]) were 0.899 (inactive) and 1.4, respectively. Further, the cell count amounted to 8750 in experiment [4] (setting [10]) and 9730 in experiment [4] (setting [11]). In experiment [5], the call was inactive. For the same molecule, in experiment [6], the z-score is 4.53 (active).
As for `CCNC(=O)[C@H]1O[C@@H](n2cnc3c(N)nc(NCCc4ccc(CCC(=O)O)cc4)nc32)C(O)[C@H]1O` (stereo partly specified), in experiment [1], the period change was 0.1 h (inactive). In addition, in experiment [2], the inhibition was 0% (inactive). For the same molecule, in experiment [3], the fluorescence ratio (interference) was 1 (inactive). The fold change in experiment [4] (setting [8]) was 0.963 (inactive); in experiment [4] (setting [9]), 1.23. Besides, the cell count was found to be 9660 in experiment [4] (setting [10]) and 10000 in experiment [4] (setting [11]). Further, the result in experiment [5] was inactive. The z-score in experiment [6] is 0.485 (inactive).
Broadly, the viability is a read-out of living cells in per cent, often relative to untreated cells. In the case of `O=[N+]([O-])c1ccc(CNc2nc(NCc3cccc(C(F)(F)F)c3)nc3nc[nH]c23)cc1`, in experiment [7], the parasite load remaining was 41.7% (inactive). Further, in experiment [7], the viability was 142%. Further, the fold change in experiment [4] (setting [8]) was 1.02 (inactive); in experiment [4] (setting [9]), 2.13. Also, the cell count in experiment [4] (setting [10]) turned out to be 7880; in experiment [4] (setting [11]) it was 7740. The molecule was called inactive in experiment [5]. Moreover, the z-score in experiment [6] was -0.05 (inactive).
